# Reference: the supplement of paper PMC7156485
# A number with no mark means an inactive call.
# Tested on: TDF
# Assay: H1.0 immunofluorescence intensity relative to DMSO (% of DMSO); higher = stronger H1.0 induction, active = 120 or more
# Conditions: concentration: 10 µM; 24 h
# Outline: (§1)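 HCC1569 and TDF cells (800 per well, 384-well plates, RPMI with 10% FBS) were treated with compounds at 10 µM for 24 h at 37 °C, in triplicate. Cells were fixed in 3.7% formaldehyde and stained with a rabbit anti-H1.0 antibody, an AlexaFluor 647 secondary and DAPI; six fields per well were imaged at ×10. H1.0 nuclear intensity or cell number is expressed as percent of the plate DMSO control, taking the median of replicates. HCC1569 values were smoothed for positional effects.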
# 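Also: TDF is a line of transformed human dermal fibroblasts of mesenchymal origin.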
row,Compound,H1.0 immunofluorescence intensity
1,Cl.NCc1c[nH]c(=S)n1[C@H]1CCc2c(F)cc(F)cc2C1,95.9
2,COc1cc2ncnc(Nc3ccc(Cl)cc3Cl)c2cc1OC [Ste11 MAPKKK Activation Inhibitor],89.8
3,Nc1ccc(-c2cccc3c(=O)cc(N4CCOCC4)oc23)cc1,82.5
4,NC(N)=NCc1cccc(I)c1 [N-(3-iodobenzyl)guanidine],104
5,CC1(NCC(O)COc2cccc3[nH]ccc23)CCC(C(C)(C)NC(=O)CBr)CC1 (stereo not drawn) [Pindobind-5HT1A],135 (active)
6,CC12CCC(=O)C=C1C=CC1C2CCC2(C)C1CCC21CCC(=O)O1 (stereo not drawn) [Canrenone],89.7
7,O=C(c1ccc2c(c1)OCCO2)N1CCCCC1,96.7
8,COc1ccc(C=Cc2cc(OC)cc(=O)o2)cc1 [Yangonin],104
9,CCCCCC(O)CC=C1C(=O)C=CC1CC=CCCCC(=O)O (stereo not drawn) [D12-Prostaglandin J2],103
10,CC(=O)O.NC(=NCCCC(N)C(=O)O)NO [NG-Hydroxy-L-arginine acetate],91.4
11,CNC(=O)c1ccccc1Sc1ccc2c(C=Cc3ccccn3)n[nH]c2c1 [Axitinib],99.1
12,OCC1OC(n2cnc3c(NC4CCCC4)ncnc32)C(O)C1O (stereo not drawn) [N6-Cyclopentyladenosine],93.5
13,O=C1NC(=O)c2c1c(-c1ccccc1)cc1[nH]c3ccc(O)cc3c21,101
14,COc1cccc(/C=N/CC/N=C/c2cccc(OC)c2[O-])c1[O-].[Cl-].[Mn+2],99.4
15,CCOC(=O)Oc1c(OC)cc(C(=O)OC2CC3CN4CCc5c([nH]c6cc(OC)ccc56)C4CC3C(C(=O)OC)C2OC)cc1OC (stereo not drawn) [Syrosingopine],96.8
16,NC(=S)NCCCC(N)C(=O)O (stereo not drawn) [Thiocitrulline],91.5
17,"O.Oc1cc(O)c2c(c1)OC(c1ccc(O)c(O)c1)C(O)C2 (single isomer, unassigned; (+)) [(+)-Catechin Hydrate]",90.6
18,O=c1ccc2ccc(O)c(O)c2o1 [Daphnetin],100
19,"CCN1CCCC1CNC(=O)c1cc(S(N)(=O)=O)ccc1OC (single isomer, unassigned; (-)) [(-)-Sulpiride]",90.9
20,CC(=O)Oc1ccc(C(c2ccc(OC(C)=O)cc2)c2ccccn2)cc1 [Bisacodyl],86.4
21,CC(C)C(=O)Nc1ncc(-c2cc(C(F)F)nn2-c2c(Cl)cccc2Cl)s1,111
22,Cc1ccccc1C(=O)c1ccc(Nc2ccc(Br)cc2N)cc1Cl,93
23,O=C([O-])c1cc(=O)c2c(OCC(O)COc3cccc4oc(C(=O)[O-])cc(=O)c34)cccc2o1.[Na+].[Na+] [Disodium Cromoglycate],90.6
24,CC(C)=CCCC(C)=CCCC(C)=CCCC(C)=CCCC(C)=CCCC(C)=CCCC(C)=CCCC(C)=CCCC(C)=CCO [Solanesol],89.9
25,O=C1NC(=O)C(=Cc2cccc(C(F)(F)F)c2)S1 [PIM1/2 Kinase Inhibitor V],102
26,CC1OC(n2cc(F)c(=O)[nH]c2=O)C(O)C1O (stereo not drawn) [Doxifluridine],98.3
27,CCCCN1CCCC[C@H]1C(=O)Nc1c(C)cccc1C.Cl,96.8
28,Cl.O.O=C(O)CN(CCN(CC(=O)O)Cc1ccccc1O)Cc1ccccc1O,108

# Tested on: HCC1569
# Assay: H1.0 immunofluorescence intensity relative to DMSO (% of DMSO); higher = stronger H1.0 induction, active = 140 or more
# Conditions: concentration: 10 µM; 24 h
# Outline: as §1
row,Compound,H1.0 immunofluorescence intensity
1,CS(=O)c1ccc(-c2nc(-c3ccc(F)cc3)c(-c3ccncc3)[nH]2)cc1.Cl (stereo not drawn),117
2,CN(C)c1nc(N(C)C)nc(N(C)C)n1 [Altretamine],113
3,CCCN(CCC)CC1CCCCN1CCNC(=O)N1c2ccccc2C(=O)Nc2cccnc21 (stereo not drawn),100
4,C=CCc1ccc(O)c(OC)c1 [Eugenol],95.1
5,CC(=O)OCC1=C(C(=O)[O-])N2C(=O)C(NC(=O)CSc3ccncc3)C2SC1.[Na+] (stereo not drawn) [Cephapirin sodium],84.4
6,CCn1nc(C(=O)O)c(=O)c2cc3c(cc21)OCO3 [Cinoxacin],97.5
7,COc1cc2c(cc1OC)CC(=O)N(CCCN(C)C[C@H]1Cc3cc(OC)c(OC)cc31)CC2.Cl,97.3
8,CC1CCC2(C(=O)O)CCC3(C)C(=CCC4C5(C)CCC(O)C(C)(C)C5CCC43C)C2C1C (stereo not drawn) [Ursolic acid],93.7
9,CS(=O)(=O)CCNCc1nc(-c2ccc3ncnc(Nc4ccc(OCc5cccc(F)c5)c(Cl)c4)c3c2)cs1.Cl.Cl,136
10,CCN(Cc1ccncc1)C(=O)C(CO)c1ccccc1 (stereo not drawn) [Tropicamide],100
11,O=C1C=C(CO)OCC1=O [5-hydroxy-2-(hydroxymethyl)-4H-pyran-4-one],92
12,CC(=O)OCC(=O)C1(O)CCC2C3CCC4=CC(=O)CCC4(C)C3C(O)CC21C (stereo not drawn) [Hydrocortisone 21-acetate],109
13,Cl.NCc1c[nH]c(=S)n1[C@H]1CCc2c(F)cc(F)cc2C1,111
14,COc1cc2ncnc(Nc3ccc(Cl)cc3Cl)c2cc1OC [Ste11 MAPKKK Activation Inhibitor],130
15,Nc1ccc(-c2cccc3c(=O)cc(N4CCOCC4)oc23)cc1,156 (active)
16,NC(N)=NCc1cccc(I)c1 [N-(3-iodobenzyl)guanidine],105
17,CC1(NCC(O)COc2cccc3[nH]ccc23)CCC(C(C)(C)NC(=O)CBr)CC1 (stereo not drawn) [Pindobind-5HT1A],178 (active)
18,CC12CCC(=O)C=C1C=CC1C2CCC2(C)C1CCC21CCC(=O)O1 (stereo not drawn) [Canrenone],102
19,O=C(c1ccc2c(c1)OCCO2)N1CCCCC1,107
20,COc1ccc(C=Cc2cc(OC)cc(=O)o2)cc1 [Yangonin],100

row,Compound,H1.0 immunofluorescence intensity
1,CCCCCC(O)CC=C1C(=O)C=CC1CC=CCCCC(=O)O (stereo not drawn) [D12-Prostaglandin J2],106
2,CC(=O)O.NC(=NCCCC(N)C(=O)O)NO [NG-Hydroxy-L-arginine acetate],89.2
3,CNC(=O)c1ccccc1Sc1ccc2c(C=Cc3ccccn3)n[nH]c2c1 [Axitinib],134
4,OCC1OC(n2cnc3c(NC4CCCC4)ncnc32)C(O)C1O (stereo not drawn) [N6-Cyclopentyladenosine],97.7
5,O=C1NC(=O)c2c1c(-c1ccccc1)cc1[nH]c3ccc(O)cc3c21,91.4
6,COc1cccc(/C=N/CC/N=C/c2cccc(OC)c2[O-])c1[O-].[Cl-].[Mn+2],108
7,CCOC(=O)Oc1c(OC)cc(C(=O)OC2CC3CN4CCc5c([nH]c6cc(OC)ccc56)C4CC3C(C(=O)OC)C2OC)cc1OC (stereo not drawn) [Syrosingopine],105
8,NC(=S)NCCCC(N)C(=O)O (stereo not drawn) [Thiocitrulline],95.7
9,"O.Oc1cc(O)c2c(c1)OC(c1ccc(O)c(O)c1)C(O)C2 (single isomer, unassigned; (+)) [(+)-Catechin Hydrate]",91.7
10,O=c1ccc2ccc(O)c(O)c2o1 [Daphnetin],95.2
11,"CCN1CCCC1CNC(=O)c1cc(S(N)(=O)=O)ccc1OC (single isomer, unassigned; (-)) [(-)-Sulpiride]",98.5
12,CC(=O)Oc1ccc(C(c2ccc(OC(C)=O)cc2)c2ccccn2)cc1 [Bisacodyl],125
13,CC(C)C(=O)Nc1ncc(-c2cc(C(F)F)nn2-c2c(Cl)cccc2Cl)s1,111
14,Cc1ccccc1C(=O)c1ccc(Nc2ccc(Br)cc2N)cc1Cl,117
15,O=C([O-])c1cc(=O)c2c(OCC(O)COc3cccc4oc(C(=O)[O-])cc(=O)c34)cccc2o1.[Na+].[Na+] [Disodium Cromoglycate],103
16,CC(C)=CCCC(C)=CCCC(C)=CCCC(C)=CCCC(C)=CCCC(C)=CCCC(C)=CCCC(C)=CCCC(C)=CCO [Solanesol],93.9
17,O=C1NC(=O)C(=Cc2cccc(C(F)(F)F)c2)S1 [PIM1/2 Kinase Inhibitor V],108
18,CC1OC(n2cc(F)c(=O)[nH]c2=O)C(O)C1O (stereo not drawn) [Doxifluridine],101
19,CCCCN1CCCC[C@H]1C(=O)Nc1c(C)cccc1C.Cl,108
20,Cl.O.O=C(O)CN(CCN(CC(=O)O)Cc1ccccc1O)Cc1ccccc1O,90.1
